Experimental data reported in PubChem BioAssay (NCI).
About 83,000 compounds went through this panel and 20% of them were active in at least one assay; those are over-represented in the sample as a whole.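 Cell lines were cultured in 96-well plates, exposed to a single compound concentration, and assessed for percent growth 48 hours later.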 Values without a mark were called inactive. The source made the active and inactive calls. The calls were made as follows: active = growth percent below 10; inactive = the rest.

The compounds below were run on OVCAR-5 ovarian (assay: NCI-60 one-dose screen, 48 h (100 = growth as untreated, 0 = no growth, -100 = all killed)). Conditions: 10 µM unless noted.

| Structure (SMILES) | growth |
| --- | --- |
| O=C(/C=C/c1c(-c2ccc(Cl)cc2)nn(-c2ccccc2)c1C(F)(F)F)c1ccc(Cl)cc1 | 102% |
| Cc1c(C)c([N+](=O)[O-])c(C)c([N+](=O)[O-])c1C | 104% |
| CC(c1ccccc1)C(C(=O)c1ccccc1)c1ccccc1 (stereo not given) | 101% |
| COc1cc(NC(=O)CSc2nc3ccc(C)cc3c(=O)n2Cc2ccccc2)cc(OC)c1OC | 96.3% |
| CSc1nc2sc3cccc(Cl)c3n2c(=N)c1C#N | 119% |
| CCN(c1ccccc1)S(=O)(=O)c1cc([N+](=O)[O-])ccc1Cl | 67.4% |
| COC1=CC(=O)c2ccccc2C1=O | 107% |
| COC(=O)c1ccc2c(c1)[n+](=O)c(C(C)=O)c(C(F)(F)F)n2[O-] | -12.9% (active) |
| COc1ccc(/C=C/C(=O)Nc2cc(/C=C\c3cc(OC)c(OC)c(OC)c3)cc(OC)c2OC)cc1OC | 63.2% |
| N#C/C(=C\c1cccc(C#N)c1)c1ccccc1 | 100% |
| C[C@H]1[C@H]2[C@H]3CC[C@@H]4[C@@]5(C)CC[C@H](O)C(C)(C)[C@@H]5CC[C@@]4(C)[C@]3(C)CC[C@]23CO[C@]1(C)[C@@H](C(=O)/C=C\c1ccco1)C3 | 102% |
| COc1cc2cc(Oc3cccc(NC(=O)Nc4cc(C(F)(F)F)cc(C(F)(F)F)c4)c3)c(C)nc2cc1OC | 14.6% |
| Cc1ncc(C(=O)Nc2ccc(CN3CCN(C)CC3)c(C(F)(F)F)c2)cc1C#Cc1cnc(N)cc1C#N | -94.1% (active) |
| Cc1ccc(-n2nc3c(c(C#N)c2=O)CC(c2ccccc2[N+](=O)[O-])C([N+](=O)[O-])=C3O)cc1 (stereo not given) | 99.8% |
| C#Cc1cccc(NC(=O)c2cccc(NC(=O)CCl)c2)c1 | 8.37% [8.25 µM] (active) |
| N#CC1=C(N)Oc2c(ccc3ccccc23)C1c1ccccc1Cl (stereo not given) | 38.8% |
| O=C(CSc1nc2ccccc2[nH]1)NCc1ccccc1 | 95.4% |
| COc1ccc(-c2nc(S(=O)(=O)c3ccccc3)c(S(=O)CC(=O)N3CCC(C)CC3)o2)cc1 (stereo not given) | 48% |

| Structure (SMILES) | growth |
| --- | --- |
| COc1cc(C2C3=C(COC3=O)N(CCO)c3cc4c(cc32)OCO4)cc(OC)c1OC (stereo not given) | 27.7% |
| N#Cc1c(-c2ccccc2)nc2c(c(-c3ccccc3)nn2-c2ccccc2)c1-c1ccc(O)cc1 | 81.2% |
| CC(=O)[C@H]1CCC/C=C/[C@@H]2C[C@H](O)C[C@H]2[C@H](O)/C=C/C(=O)O1 | 32.3% |
| O=C1/C=C/[C@@H](O)[C@@H]2C[C@@H](O)C[C@H]2/C=C/CCC[C@H](CCc2cccc3ccccc23)O1 | 24.6% |
| CC(C)(C)[Si](C)(C)OC1[C@@H](O[Si](C)(C)C(C)(C)C)[C@@H](CNC(=O)NC(=O)CCl)O[C@H]1n1cnc2c(NC(=O)Nc3ccccc3)ncnc21 (stereo not given in full) | 5.37% (active) |
| COc1cc(CC(=O)n2ncc3ccc(N)cc32)cc(OC)c1OC | 91.9% |
| Cc1cc2c(c(C)c1Cl)C(=O)/C(=C/c1ccc(O)c(O)c1)O2 | 117% |
| O=C1C=CC(=O)N1c1cccc(Cl)c1 | 111% |
| COC(=O)C(CC=O)C(=O)C(=O)Nc1cccc(C(F)(F)F)c1 (stereo not given) | 112% |
| CN(CCN(C)c1ccc(C(=N)N)cc1)c1ccc(C(=N)N)cc1 | 90.9% |
| O=C1/C=C/[C@@H](O)[C@@H]2C[C@@H](O)C[C@H]2/C=C/CCC[C@H](CCc2ccc3ncccc3c2)O1 | 27.5% |
| C#Cc1cccc(NC(=O)Nc2cccc(NC(=O)CCl)c2)c1 | 12.8% [8.25 µM] |
| CCNc1nc2ccc(Nc3ccnc4cc(Cl)ccc34)cc2[nH]1 | 113% |
| N#CC(C(=O)/C(=N/NC(=O)c1ccccc1O)C(C#N)c1ccccc1)c1ccccc1 (stereo not given) | 91.2% |
| O=[N+]([O-])c1ccc(N=Nc2cc(S(=O)(=O)O)c3cccc(S(=O)(=O)O)c3c2O)cc1 | 113% |
| C=CCn1c(-c2ccc(-c3nc4ccc(C)cc4[nH]3)cc2)n[nH]c1=S | 101% |
| O=C1Nc2ccccc2/C1=C\c1c(-c2ccccc2)nc2ccccn12 | 68.2% |
